Bioassay records deposited in PubChem BioAssay by several laboratories.
A3G deaminase = blocks human APOBEC3G single-stranded DNA deamination. Q9HC16. recombinant A3G, ssDNA deamination FAM/TAMRA fluorescence. inhibition, % at 20 µM. 330,000 tested, 0.28% active;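 active = inhibition of at least 40% at 20 µM, with no more than 30% in the related APOBEC3A deaminase screen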;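 note: plate controls were DMSO wells with A3G for no effect and wells lacking A3G enzyme for full effect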
NALP1 inh = blocks the NALP1 inflammasome reconstituted in yeast | 280,000 tested, 0.61% active | S. cerevisiae NALP1/ASC/caspase-1 growth, X-gal OD620, 72 h | inhibition, % at 10 µM | AID 2071; in the data active = inhibition mostly above about 24%, no sharp cut-off; inactive = mostly below about 32%
APOBEC3A inh = blocks human APOBEC3A ssDNA deamination. P31941. recombinant A3A, FAM/TAMRA ssDNA deamination fluorescence. inhibition, % at 20 µM. 330,000 tested, 0.41% active;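 active = at least 40% inhibition at 20 µM here, with at most 30% in a related deaminase screen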;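 note: plate controls were A3A with DMSO for no effect and wells lacking A3A enzyme for full effect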
Target sequence (P31941 whole entry, looked up): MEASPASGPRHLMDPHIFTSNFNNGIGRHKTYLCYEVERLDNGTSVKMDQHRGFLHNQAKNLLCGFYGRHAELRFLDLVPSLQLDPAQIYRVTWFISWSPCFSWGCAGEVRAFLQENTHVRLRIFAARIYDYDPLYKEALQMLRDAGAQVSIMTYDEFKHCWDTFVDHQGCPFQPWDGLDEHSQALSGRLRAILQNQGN
PolyA inh = inhibitors of polyadenylation in S. cerevisiae | S. cerevisiae SKY197-pL101 polyadenylation reporter, beta-gal luminescence; efflux-impaired pdr1/pdr3 knockout yeast; score 100 = 6 SD above DMSO | activity score, % at 12 µM | 300,000 tested, 0.02% active | AID 1875;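 active = lowest replicate activity score at least 50, where 100 means six control SD above control mean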;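 note: yeast exposed to compound for 9 h at 30 °C; higher score means more reporter readthrough which indicates perturbed polyadenylation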
APOBEC3A confirm = APOBEC3A (human) deaminase inhibition, confirmed. recombinant A3A, ssDNA deaminase UDG fluorescence assay. shares compounds with APOBEC3A inh. inhibition, % at 20 µM. 1,400 tested, 63% active;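 active = inhibition reaching a set limit, 80% of the first screen's cutoff, at 20 µM in any replicate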;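 note: plate controls were DMSO wells with A3A for no effect and wells lacking A3A enzyme for full effect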
UDG A3A counter = inhibits UDG, flagging false APOBEC3A inhibitors. shares compounds with APOBEC3A inh. 1,000 tested, under 10 active. UDG counterscreen, FAM/TAMRA uracil oligo fluorescence. AID 504714. inhibition, % at 20 µM; call rule not given here
APOBEC3G confirm = APOBEC3G (human) deaminase inhibition, confirmed; recombinant A3G ssDNA deaminase, UDG/FAM-TAMRA fluorescence; inhibition, % at 20 µM; shares compounds with A3G deaminase; 890 tested, 72% active;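 active = inhibition reaching a set limit in any replicate at 20 µM, the limit being 80% of the first screen's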
UDG ctr A3G = E. coli UDG inhibition in APOBEC3G counter-screen; AID 504715; inhibition, % at 20 µM; 710 tested, under 10 active; UDG counterscreen, FAM/TAMRA oligo fluorescence; shares compounds with A3G deaminase;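 active = compounds giving 40% or more inhibition at 20 µM in any one of the three replicates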;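 note: plate controls were DMSO wells with UDG and oligo for no effect and DMSO wells lacking both for full effect; inhibitors lower the FAM signal released by uracil excision and alkaline cleavage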
Target sequence (P12295 whole entry, looked up): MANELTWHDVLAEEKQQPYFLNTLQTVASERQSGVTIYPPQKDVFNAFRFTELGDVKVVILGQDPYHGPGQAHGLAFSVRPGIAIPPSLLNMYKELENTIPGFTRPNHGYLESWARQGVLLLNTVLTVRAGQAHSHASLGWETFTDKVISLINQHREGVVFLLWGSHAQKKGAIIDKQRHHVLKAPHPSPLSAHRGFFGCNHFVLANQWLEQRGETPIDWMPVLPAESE
* hit, by the source's call. A selection: hits, their analogues and other compounds. The true share with any hit is near 1.2%.

C[N+]1(CC(COCc2ccccc2)OC(=O)Cc2ccccc2)CCOCC1 (stereo unspecified) was read as A3G deaminase 18.1, NALP1 inh 24.9, APOBEC3A inh 41.4*, PolyA inh 14.0, APOBEC3A confirm 69.4* and UDG A3A counter 1.0.
CCCCCn1cc(C(=O)C(=O)N2CCOCC2)c2ccccc21 was read as A3G deaminase -10.1, NALP1 inh 9.8, APOBEC3A inh -0.9 and PolyA inh -6.7.
`Nc1cc2nc3ccccc3nc2cc1N` gave A3G deaminase 48.4*, NALP1 inh 2.1, APOBEC3A inh 17.6, PolyA inh 9.3, APOBEC3G confirm 25.2* and UDG ctr A3G 0.2.
`CCn1c(NN=O)nc2ccccc21` gave A3G deaminase 58.4*, NALP1 inh -9.7, APOBEC3A inh -0.5, PolyA inh 8.3, APOBEC3G confirm 14.4 and UDG ctr A3G -0.7.
C/C(=N\Nc1cccc2ccccc12)c1c(O)n(Cc2ccccc2)c(=O)[nH]c1=O was read as A3G deaminase 41.5*, NALP1 inh 35.1, APOBEC3A inh -6.8, PolyA inh 10.0, APOBEC3G confirm 15.6 and UDG ctr A3G -5.1.
`C[N+]1(C)[C@@H]2CC[C@H]1CC(OC(=O)C(c1ccccc1)c1ccccc1)C2` (stereo partly specified) gave A3G deaminase 21.4, NALP1 inh 28.5, APOBEC3A inh 45.7*, PolyA inh -4.5 and APOBEC3A confirm 61.5*.
For C[N+]1(C)[C@@H]2CC(OC(=O)[C@H](CO)c3ccccc3)C[C@H]1[C@@H]1O[C@@H]12 (stereo partly specified) the results were A3G deaminase -0.6, NALP1 inh 10.6, APOBEC3A inh -0.3 and PolyA inh 24.0.
Screening O=[N+]([O-])c1cc(S(=O)(=O)c2ccc(O)c([N+](=O)[O-])c2)ccc1O returned A3G deaminase 13.9, NALP1 inh 21.1, APOBEC3A inh 70.4*, PolyA inh -4.5, APOBEC3A confirm 83.6* and UDG A3A counter 1.1.
For COc1ccc(N=C2SCCCN2C)cc1 the results were A3G deaminase 23.7, NALP1 inh -62.0, APOBEC3A inh 48.4*, PolyA inh -12.8, APOBEC3A confirm 72.0* and UDG A3A counter 1.4.
Screening C=Cc1ccc(Cn2c(C(=O)O)c(C=O)c3ccccc32)cc1 returned A3G deaminase 4.8, NALP1 inh 0.0, APOBEC3A inh 73.9*, PolyA inh -3.9 and APOBEC3A confirm 17.1.
For COC(=O)C1=C(c2ccc(OC)c(OC)c2)C[C@@H]2CC[C@H]1N2C(=O)NC1CC1 the results were A3G deaminase -3.5 and APOBEC3A inh 3.1.
For O=C(CCCc1ccccc1)NCCc1cnc[nH]1 the results were A3G deaminase -13.6, NALP1 inh 8.0, APOBEC3A inh -10.3 and PolyA inh -8.3.
CCN(CC)c1ccc(/C=C2/C(=O)NC(=O)N(Cc3ccco3)C2=O)cc1 was read as A3G deaminase 35.9, NALP1 inh 20.8, APOBEC3A inh 64.8 and PolyA inh 13.5.
`CCOC(=O)/C(CCCN(CC)CC)=N\O` gave A3G deaminase 19.2, NALP1 inh -31.5, APOBEC3A inh 75.3*, PolyA inh 3.6, APOBEC3A confirm 77.6* and UDG A3A counter 1.0.
COc1ccc(-c2nn(CCC#N)cc2C(=O)Nc2ccccc2Br)cc1[N+](=O)[O-] was read as A3G deaminase 1.3, APOBEC3A inh 3.1 and PolyA inh -7.1.
For COc1cc2c(cc1OC)-c1c3c(cc4c1[C@@H](C2)N(C)CC4)OCO3 the results were A3G deaminase 45.5*, NALP1 inh 14.6, APOBEC3A inh 25.9, PolyA inh -14.4 and APOBEC3G confirm 23.9.
Screening Cc1noc(C)c1CSCC(=O)Nc1ccc(C#N)c(Cl)c1 returned A3G deaminase -5.7 and APOBEC3A inh -0.4.
Screening CCCCC(CC)COCCCN=Cc1c(O)[nH]c(=S)[nH]c1=O (stereo unspecified) returned A3G deaminase -1.8, APOBEC3A inh -2.7 and PolyA inh 8.2.
Cc1sc2ncnc(N3CCC(C(=O)Nc4ccc(C#N)c(Cl)c4)CC3)c2c1C was read as A3G deaminase 6.9, APOBEC3A inh 53.4*, PolyA inh 5.9 and APOBEC3A confirm 10.4.
CN(C)c1ccc(/C=C2/C(=O)NC(=O)N(Cc3ccco3)C2=O)cc1 was read as A3G deaminase 20.0, NALP1 inh 7.9, APOBEC3A inh 59.7*, PolyA inh 25.1, APOBEC3A confirm 38.9* and UDG A3A counter -3.9.
COC(=O)C1=C(c2ccc(S(C)(=O)=O)cc2)C[C@@H]2CC[C@H]1N2C(=O)NC(C)C was read as A3G deaminase -0.1, APOBEC3A inh 0.9 and PolyA inh -7.0.
`Nc1c2c(nc3ccccc13)CCN(Cc1ccccc1)C2` gave A3G deaminase -8.3, NALP1 inh 4.1, APOBEC3A inh -4.2 and PolyA inh -14.9.
Screening Oc1ccc2c3c1O[C@H]1[C@@H](O)CC[C@@]4(O)[C@@H](C2)N(CC2CCC2)CC[C@]314 returned A3G deaminase -6.6, APOBEC3A inh -0.6 and PolyA inh -1.3.
For O=C1NC(=O)N(CCc2ccc(F)cc2)C(=O)/C1=C/c1ccco1 the results were A3G deaminase 26.5, NALP1 inh 1.2, APOBEC3A inh 74.2*, PolyA inh -6.2, APOBEC3A confirm 52.5* and UDG A3A counter 5.8.
For O=C1C2CCN(CC2)C1Cc1ccc(OCc2ccccc2)cc1 (stereo unspecified) the results were A3G deaminase -5.2, NALP1 inh -10.0, APOBEC3A inh 0.9 and PolyA inh 10.5.
`Cc1cccn2c(=O)c3cc(C(=O)N4CCC5(CC4)OCCO5)n(C)c3nc12` gave A3G deaminase -1.5, NALP1 inh 8.3, APOBEC3A inh -0.5 and PolyA inh -18.7.
`COc1ccc2c3c1OC1C(O)C=CC4C(C2)[N+](C)(C)CCC341` (stereo unspecified) gave A3G deaminase 16.1, NALP1 inh 3.4, APOBEC3A inh 70.6*, PolyA inh -14.4 and APOBEC3A confirm 50.5*.
`COc1ccc(CN2C(=O)NC(=O)/C(=C\c3ccco3)C2=O)cc1` gave A3G deaminase 25.9, NALP1 inh 25.5, APOBEC3A inh 47.4*, PolyA inh -15.0, APOBEC3A confirm 62.1* and UDG A3A counter 1.8.
